The values that follow come from ChEMBL document CHEMBL1961873, “Compounds: GSK PKIS; Assays: Nanosyn kinase panel” (2012).

The structures appear in SMILES notation.

For assay [1], the target named is Glycogen synthase kinase-3 beta (Homo sapiens) (UniProt P49841). The note with it: at 1 µM.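 Also: reported values are mean percent inhibition of GSK3B.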
Assay [2] has as its target Homeodomain-interacting protein kinase 1 (Homo sapiens) (UniProt Q86Z02). Conditions: at 0.1 µM.
Assay [3] has the same target. Conditions: at 1 µM.
In assay [4] the target is T1, Homeodomain-interacting protein kinase 4 (Homo sapiens) (UniProt Q8NE63).
T1 sequence (whole entry): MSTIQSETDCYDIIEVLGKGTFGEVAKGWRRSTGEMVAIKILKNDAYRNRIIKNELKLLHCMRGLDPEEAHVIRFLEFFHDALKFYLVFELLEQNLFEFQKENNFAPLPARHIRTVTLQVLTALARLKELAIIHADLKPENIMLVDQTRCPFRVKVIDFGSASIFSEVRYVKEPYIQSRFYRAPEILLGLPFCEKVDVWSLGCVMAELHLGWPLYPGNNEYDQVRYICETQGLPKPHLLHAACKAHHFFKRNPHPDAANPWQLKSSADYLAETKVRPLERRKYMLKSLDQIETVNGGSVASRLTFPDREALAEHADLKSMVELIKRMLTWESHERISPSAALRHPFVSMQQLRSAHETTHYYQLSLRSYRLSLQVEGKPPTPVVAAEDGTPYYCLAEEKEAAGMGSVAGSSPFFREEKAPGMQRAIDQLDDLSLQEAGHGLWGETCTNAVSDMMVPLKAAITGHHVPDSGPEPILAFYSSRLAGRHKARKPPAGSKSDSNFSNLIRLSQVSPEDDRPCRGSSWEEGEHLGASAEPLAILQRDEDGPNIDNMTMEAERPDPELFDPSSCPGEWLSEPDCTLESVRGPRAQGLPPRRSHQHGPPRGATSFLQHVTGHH
The note with it: at 0.1 µM.

Assay [5] deals with T1, Homeodomain-interacting protein kinase 4 (Homo sapiens). Conditions: at 1 µM.
The target in assay [6] is Mitogen-activated protein kinase 9 (Homo sapiens) (UniProt P45984). Conditions: at 0.1 µM.
Mitogen-activated protein kinase 9 (Homo sapiens), sequence (P45984 whole entry, looked up): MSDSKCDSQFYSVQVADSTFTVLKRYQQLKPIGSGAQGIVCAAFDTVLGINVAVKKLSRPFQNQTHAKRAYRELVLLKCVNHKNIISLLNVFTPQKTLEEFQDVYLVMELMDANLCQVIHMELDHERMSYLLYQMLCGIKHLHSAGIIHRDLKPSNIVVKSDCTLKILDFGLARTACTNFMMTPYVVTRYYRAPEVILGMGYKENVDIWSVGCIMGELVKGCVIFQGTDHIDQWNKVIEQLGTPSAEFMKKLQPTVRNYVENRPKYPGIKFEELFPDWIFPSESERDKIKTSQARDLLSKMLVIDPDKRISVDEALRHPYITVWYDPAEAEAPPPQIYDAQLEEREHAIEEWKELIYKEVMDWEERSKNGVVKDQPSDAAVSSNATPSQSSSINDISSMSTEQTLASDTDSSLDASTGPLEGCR
For assay [7] the target is unchanged. Conditions: at 1 µM.
The target in assay [8] is Mitogen-activated protein kinase 1 (Homo sapiens) (UniProt P28482). Conditions: at 0.1 µM.
Mitogen-activated protein kinase 1 (Homo sapiens), sequence (P28482 whole entry): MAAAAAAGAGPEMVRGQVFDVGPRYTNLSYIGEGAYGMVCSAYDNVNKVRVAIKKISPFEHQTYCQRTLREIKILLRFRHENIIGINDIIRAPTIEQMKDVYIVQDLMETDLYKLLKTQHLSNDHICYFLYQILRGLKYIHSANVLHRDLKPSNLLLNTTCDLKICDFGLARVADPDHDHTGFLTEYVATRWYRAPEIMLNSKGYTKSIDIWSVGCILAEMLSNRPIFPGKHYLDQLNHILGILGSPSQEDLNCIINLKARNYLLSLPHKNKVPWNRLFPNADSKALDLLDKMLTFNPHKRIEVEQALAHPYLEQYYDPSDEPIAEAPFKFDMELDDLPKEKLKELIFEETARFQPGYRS
Assay [9] has the same target. The note with it: at 1 µM.
For assay [10], the target named is Mitogen-activated protein kinase 3 (Homo sapiens) (UniProt P27361). The note with it: at 0.1 µM.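 Also: each value is a mean inhibition figure.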
Mitogen-activated protein kinase 3 (Homo sapiens), sequence (P27361 whole entry): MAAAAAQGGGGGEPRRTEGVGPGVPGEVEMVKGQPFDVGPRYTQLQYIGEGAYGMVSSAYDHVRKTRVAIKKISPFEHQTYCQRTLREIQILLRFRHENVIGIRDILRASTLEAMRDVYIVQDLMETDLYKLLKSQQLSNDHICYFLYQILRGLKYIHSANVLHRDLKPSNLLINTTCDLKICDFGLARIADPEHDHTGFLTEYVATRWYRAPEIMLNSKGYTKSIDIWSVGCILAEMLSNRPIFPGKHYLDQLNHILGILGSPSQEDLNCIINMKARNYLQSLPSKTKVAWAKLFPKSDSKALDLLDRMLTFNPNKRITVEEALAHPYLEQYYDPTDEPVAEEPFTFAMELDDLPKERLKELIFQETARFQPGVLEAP

Glycogen synthase kinase-3 beta (Homo sapiens), sequence (P49841 whole entry, looked up): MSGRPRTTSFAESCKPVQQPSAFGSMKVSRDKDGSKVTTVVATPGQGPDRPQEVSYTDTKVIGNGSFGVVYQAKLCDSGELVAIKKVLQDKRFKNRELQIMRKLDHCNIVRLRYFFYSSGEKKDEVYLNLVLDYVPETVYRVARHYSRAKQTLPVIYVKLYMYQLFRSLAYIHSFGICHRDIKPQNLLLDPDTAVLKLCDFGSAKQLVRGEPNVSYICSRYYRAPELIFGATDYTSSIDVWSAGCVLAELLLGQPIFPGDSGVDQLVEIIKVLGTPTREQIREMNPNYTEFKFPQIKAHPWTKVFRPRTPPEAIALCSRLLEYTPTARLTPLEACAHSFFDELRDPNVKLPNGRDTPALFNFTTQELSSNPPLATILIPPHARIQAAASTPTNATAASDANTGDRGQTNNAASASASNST
Homeodomain-interacting protein kinase 1 (Homo sapiens), sequence (Q86Z02 whole entry, looked up): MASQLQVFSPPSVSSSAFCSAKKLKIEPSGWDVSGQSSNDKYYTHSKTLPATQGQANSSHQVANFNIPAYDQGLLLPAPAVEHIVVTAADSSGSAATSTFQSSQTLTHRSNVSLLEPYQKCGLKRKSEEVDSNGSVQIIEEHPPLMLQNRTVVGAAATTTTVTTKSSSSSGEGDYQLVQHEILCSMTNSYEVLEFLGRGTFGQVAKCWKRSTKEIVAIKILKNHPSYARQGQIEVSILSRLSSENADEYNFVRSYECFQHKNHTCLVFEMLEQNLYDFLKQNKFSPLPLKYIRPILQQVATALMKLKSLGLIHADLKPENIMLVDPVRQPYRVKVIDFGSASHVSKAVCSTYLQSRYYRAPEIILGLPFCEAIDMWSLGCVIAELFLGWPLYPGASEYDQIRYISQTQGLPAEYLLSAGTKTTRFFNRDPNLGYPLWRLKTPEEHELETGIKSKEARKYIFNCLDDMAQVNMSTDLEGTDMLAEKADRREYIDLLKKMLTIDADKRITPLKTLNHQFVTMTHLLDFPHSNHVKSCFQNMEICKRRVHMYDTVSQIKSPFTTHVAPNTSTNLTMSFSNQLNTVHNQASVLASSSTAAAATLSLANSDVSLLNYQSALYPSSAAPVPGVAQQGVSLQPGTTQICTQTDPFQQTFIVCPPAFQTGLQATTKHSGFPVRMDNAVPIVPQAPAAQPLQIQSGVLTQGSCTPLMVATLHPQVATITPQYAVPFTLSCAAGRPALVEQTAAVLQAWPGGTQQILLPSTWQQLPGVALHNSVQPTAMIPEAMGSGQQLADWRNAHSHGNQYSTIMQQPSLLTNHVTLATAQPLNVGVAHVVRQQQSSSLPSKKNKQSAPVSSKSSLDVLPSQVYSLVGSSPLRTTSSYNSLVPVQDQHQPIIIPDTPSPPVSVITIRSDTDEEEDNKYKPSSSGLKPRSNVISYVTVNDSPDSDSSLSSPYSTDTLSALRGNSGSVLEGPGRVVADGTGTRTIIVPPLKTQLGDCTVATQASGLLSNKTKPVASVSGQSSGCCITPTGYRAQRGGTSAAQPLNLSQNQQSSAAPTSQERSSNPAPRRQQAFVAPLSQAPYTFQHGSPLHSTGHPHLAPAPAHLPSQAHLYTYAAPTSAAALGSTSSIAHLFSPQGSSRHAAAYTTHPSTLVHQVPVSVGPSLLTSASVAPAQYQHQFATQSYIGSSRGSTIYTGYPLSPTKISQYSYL

Consider `NC(=O)c1cccc(Nc2nccc(Nc3cccc4[nH]ncc34)n2)c1`, for which the inhibition was 35% in assay [1]; 1.13% in assay [2]; 7.88% in [3]; 3.21% in assay [4]; 21.2% in assay [5]; -6.25% in assay [6]. For the same molecule, the inhibition was 4.55% in assay [7], -3.75% in [8], -0.34% in [9] and -3.05% in assay [10].

As to `Cc1nn(C)c2cc(N(C)c3ccnc(Nc4cccc(S(N)(=O)=O)c4)n3)ccc12`, the inhibition in assay [1] is 5.82%; in assay [2], -3.06%; in [3], -2.18%; in [4], -1.56%; in assay [5], 4.09%; in assay [6], 3.35%. Moreover, the inhibition in assay [7] is 10.2%; in [8], 2.91%; in assay [9] it was 4.88%; in assay [10], 2.88%.

`CS(=O)(=O)CCNCc1ccc(-c2ccc3ncnc(Nc4ccc(OCc5cccc(F)c5)c(C(F)(F)F)c4)c3c2)o1`: the inhibition was -0.18% in [1]; -1.8% in assay [2]; -2.73% in assay [3]; -1.19% in [4]; -0.51% in [5]; 5.87% in assay [6]. Also, the inhibition turned out to be 4.78% in assay [7], 5.04% in assay [8], 5.42% in [9] and 2.83% in assay [10].

Turning to `CC1=C(C(=O)Nc2ccc3[nH]ncc3c2)C(c2ccc(F)cc2)NC(=O)N1` (configuration not stated), the inhibition in assay [1] is 1.6%; in assay [2], -0.95%; in assay [3] it was -0.69%; in assay [4] it was -0.2%; in assay [5] it was -0.66%; in [6], 1.75%. The inhibition is 0.78% in assay [7], 1.62% in [8], 4.83% in assay [9] and 2.23% in assay [10].

`COC(=O)Nc1nc2cc(Oc3cccc(NC(=O)Nc4cc(C(F)(F)F)ccc4F)c3)ccc2[nH]1`: the inhibition in [1] was 6.36%; in assay [2] it was -3.75%; in assay [3], -1.32%; in assay [4], -1.03%; in assay [5], 11.4%; in assay [6], 2.79%. In addition, the inhibition is 1.58% in assay [7], -0.65% in [8], 0.3% in assay [9] and -0.17% in assay [10].

On to `CS(=O)(=O)Nc1ccc(N/C=C2\C(=O)Nc3ccccc32)cc1`, for which the inhibition in assay [1] was 17.2%; in assay [2], -1.53%; in assay [3] it was 3.36%; in assay [4], 0.6%; in assay [5], 4.82%; in [6] it was 0.25%. Also, the inhibition in assay [7] is 5.63%; in assay [8] it was -4.34%; in assay [9], -2.51%; in [10], -0.36%.

For the molecule `N#Cc1c(NC(=O)c2cccc3ccccc23)sc2c1CCCC2`, the inhibition in assay [1] was 6.89%; in assay [2], -2.43%; in assay [3] it was 1.91%; in [4] it was -1.01%; in assay [5], 2.45%; in assay [6], 6.07%. Besides, the inhibition in [7] was 25.4%; in assay [8], 2.02%; in assay [9], 3.91%; in assay [10] it was -0.53%.

`COc1ccc(-c2nn3ncccc3c2-c2ccnc(Nc3ccc(Cl)c(C(F)(F)F)c3)n2)cc1`: the inhibition is 4.05% in assay [1]; -0.18% in assay [2]; -0.9% in [3]; 1.05% in assay [4]; 1.36% in assay [5]; 1.72% in [6]. In addition, the inhibition was 4.38% in [7], 3.47% in assay [8], 3.46% in assay [9] and 4.84% in assay [10].

For `CCN1CCC(CC(=O)Nc2n[nH]c3nc(-c4cccs4)c(Br)cc23)CC1`, the inhibition in [1] is 68.7%; in [2], 3.88%; in assay [3], 6.48%; in assay [4] it was 2.06%; in assay [5] it was 8.88%; in [6] it was -5.62%. For the same molecule, the inhibition in assay [7] was -3.11%; in [8], -4.72%; in [9], -6.9%; in [10], -1.1%.

Consider `Cc1cc(O)cc(C)c1/C=C/c1cncc(-c2nn[nH]n2)c1`, for which the inhibition in assay [1] is 2.36%; in [2], -4.42%; in assay [3], -1.96%; in [4] it was 1.12%; in [5] it was 3.32%; in assay [6] it was 7.47%. Besides, the inhibition in assay [7] amounted to 9.2%; in assay [8], 4.59%; in [9], 5.51%; in assay [10] it was 4.38%.

As to `O=C1Nc2ccc(C(=O)c3ccco3)cc2C1=Cc1cc(Cl)c(O)c(Cl)c1`, the inhibition was 75.8% in assay [1]; 14% in [2]; 54.1% in [3]; 4.69% in [4]; 32.9% in [5]; 2.31% in assay [6]. For the same molecule, the inhibition in assay [7] worked out at 6.22%; in [8], 2.44%; in [9], 4.55%; in assay [10] it was 1.44%.

As to `Cc1nnc(-c2ccc(C)c(-c3ccc(C(=O)Nc4cccc(C#N)c4)cc3)c2)o1`, the inhibition in assay [1] was 3.29%; in assay [2] it was -1.32%; in assay [3], -2.46%; in assay [4] it was 0.46%; in assay [5], 0.28%; in assay [6], 4%. For the same molecule, the inhibition in assay [7] worked out at 2.96%; in [8], 0.61%; in assay [9], 2.56%; in assay [10] it was 3.17%.

Regarding `Nc1nc(-c2ccc3c(c2)C(=Cc2cc(Br)c(O)c(Br)c2)C(=O)N3)cs1`, the inhibition was 4.42% in assay [1]; -1.1% in assay [2]; 4.76% in assay [3]; 0.92% in [4]; 11.3% in [5]; -3.8% in assay [6]. For the same molecule, the inhibition in assay [7] was -4.58%; in assay [8], -2.57%; in assay [9], -2.89%; in assay [10], -0.09%.

For `CS(=O)(=O)CCNCc1nc(-c2ccc3ncnc(Nc4ccc(F)c(Cl)c4)c3c2)cs1`, the inhibition in [1] is 1.99%; in assay [2] it was 1.07%; in assay [3] it was 5.32%; in assay [4] it was 3.32%; in assay [5] it was 18.8%; in [6], 1.61%. The inhibition in assay [7] was 4.55%; in [8], 4.72%; in assay [9], 5.04%; in [10], 1.63%.

With `COc1cc(C)c(NC(=O)CN(C)C)cc1Nc1nc(Nc2cccc(F)c2C(N)=O)c2cc[nH]c2n1`, the inhibition in [1] worked out at 0.98%; in [2], 13.9%; in assay [3], 60.6%; in [4], 15.9%; in assay [5], 63.4%; in assay [6] it was 3.11%. Moreover, the inhibition in assay [7] was determined as 12.6%; in assay [8], 2.86%; in [9], 4.47%; in assay [10], 2.47%.

For the molecule `Nc1ncnc2occ(-c3ccc(NC(=O)Nc4cccc(C(F)(F)F)c4)cc3)c12`, the inhibition stood at 11% in assay [1]; 5.73% in assay [2]; 37.4% in [3]; 67.4% in assay [4]; 78.3% in [5]; 3.31% in assay [6]. The inhibition in assay [7] was 14.5%; in assay [8], 4.78%; in assay [9], 6.77%; in assay [10], 4.22%.

`NS(=O)(=O)c1ccc(N/N=C2\C(=O)Nc3ccc(C(=O)NCCc4c[nH]cn4)cc32)cc1`: the inhibition was 86.6% in [1]; 9.13% in assay [2]; 48.9% in [3]; 3.77% in assay [4]; 20.2% in [5]; 3.56% in assay [6]. Also, the inhibition in [7] was 9.28%; in assay [8], 1.92%; in assay [9] it was 17.6%; in assay [10], 5.33%.

`COc1ccc(COc2ccc(Cc3cnc(N)nc3N)cc2OC)cc1`: the inhibition in [2] was -1.6%; in assay [3], 0.13%; in assay [4], 2.52%; in assay [5], 4.49%; in assay [6], 0.2%; in assay [7], 0.51%. Also, the values for the inhibition in assay [8], in assay [9] and in [10] were -1.03%, -0.13% and 0.6%, respectively.

Turning to `NS(=O)(=O)c1cccc(-c2ccc3c(NC(=O)C4CC4)n[nH]c3c2)c1`, the inhibition is -0.23% in assay [2]; 0.61% in assay [3]; 0.1% in [4]; 1.04% in assay [5]; -7.07% in [6]; -5.26% in [7]. Besides, the inhibition in [8] is -2.53%; in assay [9], -5.17%; in assay [10], 0.73%.

For `CN1CCC(C(=O)Nc2n[nH]c3nnc(-c4ccccc4)cc23)CC1`, the inhibition in assay [2] worked out at 3.96%; in assay [3], 9.2%; in [4] it was 0.93%; in [5], 4.44%; in assay [6], 4.37%; in [7] it was 5.52%. Also, the inhibition was 7.18% in assay [8], 5.71% in assay [9] and 5.71% in assay [10].

One may read the inhibition as the change of the read-out against control, counted positive when it falls.
